Results as given in article PMC4336329 (PLoS ONE, 2015).
About 14,000 (4.5%) of roughly 310,000 compounds showed an effect of 50% or more. Effects have a minus sign here. What follows is part of a selection rich in strong results, with near analogues and random picks from the rest.

The molecules below were run against human ether-à-go-go-related gene (hERG) potassium channel (human, UniProt Q12809) (assay: primary screen, population patch clamp on CHO cells stably expressing hERG; higher = less effect of the substance).
Chain of human ether-à-go-go-related gene (hERG) potassium channel (Q12809 whole entry, looked up): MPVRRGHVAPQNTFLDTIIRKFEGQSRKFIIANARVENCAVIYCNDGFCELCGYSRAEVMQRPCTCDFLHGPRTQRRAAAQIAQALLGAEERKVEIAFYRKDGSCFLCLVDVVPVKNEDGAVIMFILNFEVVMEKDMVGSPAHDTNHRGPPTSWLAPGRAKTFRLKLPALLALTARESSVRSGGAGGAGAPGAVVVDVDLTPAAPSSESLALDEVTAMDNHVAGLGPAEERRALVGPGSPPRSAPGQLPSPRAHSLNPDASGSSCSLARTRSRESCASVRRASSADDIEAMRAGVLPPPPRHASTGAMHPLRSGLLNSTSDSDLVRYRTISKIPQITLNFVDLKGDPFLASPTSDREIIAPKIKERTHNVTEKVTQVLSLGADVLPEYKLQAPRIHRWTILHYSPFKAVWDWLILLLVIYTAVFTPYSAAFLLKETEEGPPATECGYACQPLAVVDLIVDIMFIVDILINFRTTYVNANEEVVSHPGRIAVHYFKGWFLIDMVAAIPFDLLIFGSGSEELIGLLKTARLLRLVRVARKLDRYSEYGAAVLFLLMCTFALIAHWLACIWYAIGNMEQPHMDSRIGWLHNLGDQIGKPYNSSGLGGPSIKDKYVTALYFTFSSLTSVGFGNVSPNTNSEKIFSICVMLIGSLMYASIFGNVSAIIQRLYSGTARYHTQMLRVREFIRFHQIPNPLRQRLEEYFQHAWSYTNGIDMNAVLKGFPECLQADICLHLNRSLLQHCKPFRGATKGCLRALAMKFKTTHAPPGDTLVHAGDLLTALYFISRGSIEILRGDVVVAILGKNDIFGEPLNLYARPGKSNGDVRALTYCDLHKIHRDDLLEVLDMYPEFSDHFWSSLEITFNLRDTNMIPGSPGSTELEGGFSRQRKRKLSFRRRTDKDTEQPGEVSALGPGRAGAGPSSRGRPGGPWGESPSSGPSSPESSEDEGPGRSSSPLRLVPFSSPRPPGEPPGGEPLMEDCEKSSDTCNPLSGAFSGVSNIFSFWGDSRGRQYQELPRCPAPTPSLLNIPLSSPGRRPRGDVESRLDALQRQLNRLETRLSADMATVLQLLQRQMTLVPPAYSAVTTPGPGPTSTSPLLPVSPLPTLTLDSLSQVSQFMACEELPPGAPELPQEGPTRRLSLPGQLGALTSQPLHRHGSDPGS
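Note: peak tail current of the secondary pulse compared with the same well before compound.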

Point of comparison: `Cc1nn(Cc2ccccc2)c(C)c1C(=O)N1CCN(CC(=O)Nc2ccccc2Cl)CC1`, “hERG current change (%, negative = inhibition) at 10uM” value -50.3%. Against it:
- COc1ccccc1CC(=O)N1CCC(CCC(=O)NC2CC2)CC1 — higher, 13.8%
- COc1cc(CC(=O)OCC(=O)NC2CC2)cc(OC)c1OC — higher, 10.4%
- COc1ccc(OC)c(C(=O)N2CCC(CCC(=O)NC3CC3)CC2)c1 — higher, 13.1%
- CCOCc1cc(CN2CCC(CCC(=O)NC3CC3)CC2)ccc1OC — lower, -62.1%
- COc1cc(Br)c(CC(=O)NC2CC2)cc1OC — higher, 17.8%
- COc1cc(NC(=O)C2CC2)c(OC)cc1NC(=O)CCC(=O)NC1CCN(Cc2ccccc2)CC1 — higher, 2.82%
- COc1cc(CN2CCC(CCC(=O)NC3CC3)CC2)cc(Cl)c1OC — lower, -55.4%
- COc1cc(Cl)cc(CN2CCC(CCC(=O)NC3CC3)CC2)c1OC — higher, -20.8%
- COc1cc(Cl)c(CN2CCC(CCC(=O)NC3CC3)CC2)cc1OC — lower, -66.2%
- COc1ccc(-c2nc3ccccc3c(=O)n2CCOc2ccccc2C)cc1 — higher, 21%
- Cc1ccccc1-c1nc(CS(=O)(=O)CC(=O)NCCN2CCCC2)c(C)o1 — higher, -10.4%
- COC(=O)c1ccccc1NC(=O)CCC(=O)N1CCSc2ccccc21 — higher, -12.1%
- COc1ccc(N(CC(=O)Nc2cccc(SC)c2)S(C)(=O)=O)cc1 — higher, -12.5%
- CC(CCc1ccccc1)NC(=O)CNC(=O)c1cccs1 (stereo not drawn) — higher, -5.72%
- COc1ccc(NC(=O)NNC(=O)C(C)Oc2ccc3ccccc3c2)cc1 (stereo not drawn) — higher, 8.34%
- CC(C)(C)c1ccc(-c2conc2N)cc1 — higher, 5.58%
- CCOc1ccccc1C(=O)N(C)CC(=O)Nc1ccc(OC)cc1 — higher, 12%
- Cc1ccc(S(=O)(=O)NNC(=S)Nc2c(Cl)cccc2Cl)cc1 — higher, 16.8%
- Cc1cc(N2CCCc3ccccc32)n2ncnc2n1 — higher, 6.99%
- Cc1ccc(S(=O)(=O)N(C)C)cc1NC(=O)C1Cc2ccccc2CN1C(=O)c1ccco1 (stereo not drawn) — higher, -9.91%
- COc1ccc(-c2ccc(SCC(=O)NCc3ccco3)nn2)cc1 — higher, -8.73%
- COc1ccc(CNC(=O)c2ccccc2SCC(=O)NCc2ccco2)cc1 — higher, -31.3%
- COc1ccc(CNc2nc(SCC(=O)NCc3ccco3)nc3ccccc23)cc1 — lower, -68.9%
- CCOC(=O)CSc1nc(NCc2ccco2)c2ccccc2n1 — lower, -56.1%
- COc1ccc(CNc2ncnc3ccccc23)cc1 — higher, 21.7%
- CCOC(=O)CSc1nc(C)c2ccccc2n1 — higher, 0.921%
- CCCCN(C)C(=O)CSc1nc(NCc2ccc(OC)cc2)c2ccccc2n1 — lower, -71%
- CSc1nc(NCc2ccco2)c2ccccc2n1 — higher, 2.5%
- CCOC(=O)c1nc(NCc2cccc(OC)c2)c2ccccc2n1 — higher, -13.5%
- CCN1CCN(Cc2ccc(NC(=O)c3cc(NC(=O)c4cc(C)on4)cc(OC)c3)cc2C(F)(F)F)CC1.O=C(O)C(F)(F)F — higher, -28.7%
- Cc1ccc2cccc(S(=O)(=O)NC3CCS(=O)(=O)C3)c2n1 (stereo not drawn) — higher, -7.02%
- O=S(=O)(NCC1(N2CCOCC2)CCCCC1)c1ccc(Cl)cc1C(F)(F)F — higher, -0.581%
- Cc1cc(NC(=O)c2cc3n(n2)C(C(F)(F)F)CC(c2ccco2)N3)no1 (stereo not drawn) — higher, 4.63%
- Cn1c(=O)n(-c2ccc(Cl)cc2)c(=O)c2c3c(sc21)COC(C)(C)C3 — higher, 3.68%
- O=C(N/N=C/c1cccnc1)c1ccccc1Cl — higher, 14.2%
- COc1ccc(Cc2c(O)[nH]c(=S)[nH]c2=O)cc1 — higher, 13.8%
- CN1CCN(C(=O)CN(CCc2ccccc2)S(C)(=O)=O)CC1 — higher, 11%
- CCn1ccnc1CN(C)Cc1cn(-c2ccc(C)cc2)nc1-c1cccc(C)c1 — higher, -28.1%
- Cc1ccc(C)c(-n2cc(CN3CCCN(C=O)CC3)c(-c3ccccc3)n2)c1 — higher, -31.9%
- Cc1ccc(C)c(-n2cc(CNCCc3cnccn3)c(-c3ccccc3)n2)c1 — lower, -67.1%
- COCCN1CCC(CNCc2cn(-c3cc(C)ccc3C)nc2-c2ccccc2)C1 (stereo not drawn) — higher, -18%
- CCn1ccnc1CNCc1cn(-c2cc(C)ccc2C)nc1-c1ccccc1 — lower, -69.3%
- CCn1ccnc1CN(C)Cc1cn(-c2ccc(C)cc2)nc1-c1ccc(F)cc1 — higher, -39.9%
- Cc1ccc(C)c(-n2cc(CN3CCNC(=O)CC3)c(-c3ccccc3)n2)c1 — higher, -43.5%
- CCn1ccnc1CN(C)Cc1cn(-c2cc(C)ccc2C)nc1-c1ccccc1 — lower, -51.7%
- CCn1ccnc1CN(C)Cc1cn(-c2cccc(C)c2)nc1-c1cccc(F)c1 — higher, -18.3%
- CCCN1CCC(=NNC(=O)c2ccc(Br)o2)CC1 — higher, -7.22%
- COc1ccc(S(=O)(=O)N=C2C=C(C)C(=O)C(C)=C2)cc1 — higher, -8.48%
- Cc1cc(=O)n2ccsc2n1 — higher, 3.28%
- Cc1cc(=O)[nH]c2c1cnn2Cc1ccccc1 — higher, 3.72%
- COc1ccc(/C=C(\C#N)C(=O)OCC(=O)NCc2ccccc2Cl)cc1 — higher, 6.86%
- Cc1nn(Cc2ccccc2)c(C)c1C(=O)O — higher, -19.1%
- Cc1nn(Cc2ccccc2Cl)c(Cl)c1C(=O)O — higher, 8.83%
- Cc1cccc(NC(=O)CN2CCN(C(=O)c3c(C)nn(Cc4ccccc4)c3C)CC2)c1C — higher, -20.4%
- Cc1nn(Cc2ccccc2)c(C)c1C(=O)N1CCN(S(=O)(=O)/C=C/c2ccccc2)CC1 — higher, -24.8%
- Cc1nn(Cc2ccccc2Cl)c(C)c1C(=O)N1CCN(c2ccccc2)CC1 — lower, -58.6%
- O=C(CN1CCN(CC(=O)Nc2ccccc2Cc2ccccc2)CC1)Nc1ccccc1Cl — higher, 20%
- Cc1cccc(N2CCN(C(=O)c3c(C)nn(Cc4ccccc4Cl)c3C)CC2)c1C — higher, -0.851%
- Cc1nn(Cc2ccccc2)c(C)c1C(=O)N1CCN(CC(=O)Nc2ccc(F)cc2)CC1 — lower, -62.6%
